Compounds with a hit are over-represented: about 3.7% of the library has one in this group of screens.
TMEM16A inh: TMEM16A chloride channel inhibitors, primary screen, cell-based, HTS. 310,000 tested, 1.2% active. normalized B-score (activity score, 25-100; higher = stronger inhibition) at 10 µM. HEK293 TMEM16A/YFP iodide influx fluorescence, ionomycin;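 active means ratio plate-corrected score three or more library SD toward inhibition, starting fluorescence score within five deviations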;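 further: score derived from kinetic fluorescence span divided by baseline fluorescence per well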
CHT inh: inhibitors of human choline transporter CHT; B-score at 10 µM; 310,000 tested, 0.86% active; AID 488975, 2010; High affinity choline transporter 1 (Homo sapiens), Q9GZV3; CHT-expressing cells, membrane potential dye, choline response; active compounds read low;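 active means B-score over 3 SD under the library average, and starting fluorescence ratio not unusually high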;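 further: choline stimulus applied at its EC90 after an EC20 pre-addition; B-score computed on integrated fluorescence ratio after choline addition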
GPR7 antagonist: GPR7 receptor antagonists, primary screen, cell-based, fluorescence, single concentration; GPR7-expressing cells, fluorescence antagonist assay; inhibition, % at 4.4 µM; 290,000 tested, 1.1% active; AID 1861, 2009; in the data active means inhibition above about 16%, passing the limit was not always enough;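 further: cells stimulated with the agonist NPW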
TMEM16A act: TMEM16A chloride channel activators or potentiators, primary screen, cell-based, HTS | 340,000 tested, 0.3% active | HEK293 TMEM16A/YFP-H148Q/I152L, iodide quench fluorescence; active compounds read low | Anoctamin-1 (Mus musculus), Q8BHY3 | B-score at 10 µM;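 active means fluorescence-ratio B-score plate-corrected deviation score at least 3 library SD below zero, with starting fluorescence score within 5 deviations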;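 further: channel opened by trigger with iodide after compound preincubation; score built on the fluorescence ratio of max minus min over baseline; more negative score means more quench and so TMEM16A activation or potentiation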
CHT PAM: CHT positive allosteric modulators, primary screen, cell-based, membrane potential dye, choline EC20. High affinity choline transporter 1 (Homo sapiens), Q9GZV3. CHT-expressing cells; active compounds read high; LV-AA mutant CHT in HEK293 cells. B-score at 10 µM. 310,000 tested, 0.49% active. AID 488977, 2010;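 active means initial fluorescence not abnormally high and integrated response B-score, plate-corrected, over 3 SD above library mean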
Kir21 block: inhibitors of mouse Kir2.1 inward-rectifier potassium channel; 310,000 tested, 0.85% active; HEK293-Kir2.1, FluxOR thallium flux fluorescence; active compounds read low; AID 1672, 2009; B-score at 10 µM;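 active means fluorescence ratio B-score at or below minus 3 SD of library scores, with starting-brightness B-score within 2 SD, cut at about -4.2 in these data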;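 further: channel flux triggered by added potassium and thallium sulfate stimulus; B-score of peak minus minimum fluorescence over baseline after thallium stimulus; more negative B-score means stronger Kir2.1 block with less thallium influx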
CHT block conf: CHT inhibitors, confirmation, cell-based, membrane potential dye, duplicate. shares compounds with CHT inh. CHT-expressing cells, choline membrane potential dye; LV-to-AA substituted CHT, HEK293 cells. CHT activity remaining % of control (active compounds read low), % at 10 µM. 2,400 tested, 70% active;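 active means choline transporter activity left, mean of duplicates at 10 µM, below buffer-only control mean minus 3 SD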;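 further: depolarization triggered by choline at its EC90 following an EC20 pre-addition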
HEK293 MPD ctr: membrane potential effects in parental HEK293, counter-screen for CHT inhibitor project, cell-based, membrane potential dye; choline response; active = decrease or increase beyond buffer ±3SD; 2,400 tested, 4% active; shares compounds with CHT inh; AID 493222, 2011; membrane potential ratio readout (active if shifted either direction beyond buffer ±3SD; no single direction) at 10 µM;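 further: parental cells lack the transporter so any hit is non-specific; ratio is peak minus trough fluorescence over baseline after EC90 choline challenge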
Large screens that a line does not name were inactive (follow-up assays come after a bar, where shown).

Cc1cccn2c(=O)c(C=O)c(N3CCCCC3)nc12	none
Cc1c(NC(=S)NC(=O)c2ccc(COc3ccccc3)cc2)cccc1C(=O)O	CHT inh -6.27 | CHT block conf inactive | HEK293 MPD ctr inactive
COC(=O)c1ccc(N2C(=O)CC(N3CCOCC3)C2=O)cc1 (stereo unspecified)	none
CC(=O)OCC1=C(C(=O)OC(C)(C)C)N2C(=O)[C@@H](NC(=O)Cc3ccccc3)[C@H]2SC1	none (no result: TMEM16A inh, CHT inh, GPR7 antagonist, CHT PAM, Kir21 block)
CS(=O)(=O)c1cccc(C(=O)OCC(=O)c2ccc3c(c2)OCCO3)c1	none (no result: TMEM16A inh, CHT inh, GPR7 antagonist, CHT PAM, Kir21 block)
CCN(CC)CCCNC(=O)c1cc(-c2ccc(Cl)c(Cl)c2)on1	CHT inh -6.7 | CHT block conf 31% | HEK293 MPD ctr inactive
Cc1ccc(C)c(SCC(=O)NCC(c2ccco2)N2CCCCC2)c1 (stereo unspecified)	none (no result: GPR7 antagonist)
O=C(CN1C(=O)/C(=C\c2ccccc2Cl)Sc2ccccc21)NCCCN1CCOCC1	none
CCN(CC)C(=O)CSc1nnc(CCCCCNC(=O)OC(C)(C)C)o1	none
O=C(CCCN1C(=O)NC2(CCCC2)C1=O)Nc1ccc(F)cc1	none (no result: TMEM16A inh, CHT inh, GPR7 antagonist, CHT PAM, Kir21 block)
Cc1cc(NS(=O)(=O)c2ccc(NC(=O)COc3c(C)cc(Br)cc3C)cc2)no1	CHT inh -6.01 | CHT block conf 34.3% | HEK293 MPD ctr inactive
CCOCCn1c(CN2CCN(c3ccc(F)cc3)CC2)nc2c1c(=O)n(C)c(=O)n2C	CHT inh -17 | CHT block conf 10% | HEK293 MPD ctr inactive
COc1ccc(C)cc1NC(=O)NNC(=O)C(C)Oc1ccc([N+](=O)[O-])cc1 (stereo unspecified)	none
Cc1ccc(S(=O)(=O)Nc2ccc(NC(=O)Nc3cccc(C(F)(F)F)c3)cc2)cc1	none
C=C(C)CSc1nnc(CCCCCNC(=O)OC(C)(C)C)o1	CHT inh -6 | CHT block conf 68% | HEK293 MPD ctr inactive
N#C/C(=N\Nc1ccc(Cl)cc1)C(N)=S	TMEM16A inh 100, CHT inh -8.1 | CHT block conf 39% | HEK293 MPD ctr inactive
O=C(NCCN1CCOCC1)c1cccc(NS(=O)(=O)c2ccc(Br)cc2)c1	none (no result: GPR7 antagonist)
COc1ccc(CNS(=O)(=O)c2ccc(Br)s2)cc1	none (no result: TMEM16A act)
N#C/C(=N\Nc1ccc(S(=O)(=O)N2CCOCC2)cc1)C(N)=S	none
Cc1ccc(NC(=S)Nc2cccc3cnccc23)cc1C	CHT inh -5.89 | CHT block conf 54.1% | HEK293 MPD ctr inactive
CCC(Oc1ccc(C)cc1)C(=O)Nc1ccc(S(=O)(=O)Nc2nccs2)cc1 (stereo unspecified)	CHT inh -6.5 | CHT block conf 40% | HEK293 MPD ctr inactive
NC(=O)CSc1nnc(Cc2ccc3c(c2)OCO3)o1	none
CC(C)CC(=O)/C(=C/c1ccc(N(C)C)cc1)n1cncn1	none
Cc1ccc(NC(=O)c2ccccc2NS(=O)(=O)c2ccc(Cl)s2)cc1S(=O)(=O)N1CCOCC1	TMEM16A inh 25, CHT inh -11 | CHT block conf 40% | HEK293 MPD ctr inactive
CCOc1cc(/C=N/NS(=O)(=O)c2ccccc2)ccc1OS(=O)(=O)c1ccc(C)cc1	none
CC(C)CCN(C(=O)c1ccccn1)c1c(N)n(Cc2ccccc2)c(=O)[nH]c1=O	none (no result: TMEM16A inh, CHT inh, GPR7 antagonist, CHT PAM, Kir21 block)
CCOC(=O)CSC1=C(C#N)C(c2ccccc2)C(C(C)=O)=C(C)N1 (stereo unspecified)	CHT inh -5.7 | CHT block conf inactive | HEK293 MPD ctr inactive

High-throughput results: PubChem, several laboratories
